AmpC inh detg = AmpC beta-lactamase inhibition with detergent present | P00811 | AmpC hydrolysis of nitrocefin, absorbance 480 nm, 0.01% Triton | Potency, µM (titrated, usually from 114 µM), usual class: inhibitors | 370,000 tested, 0.041% active | AID 485294; also: nearly all actives have a fitted effect of over 25% in size
Target sequence (P00811 whole entry, looked up): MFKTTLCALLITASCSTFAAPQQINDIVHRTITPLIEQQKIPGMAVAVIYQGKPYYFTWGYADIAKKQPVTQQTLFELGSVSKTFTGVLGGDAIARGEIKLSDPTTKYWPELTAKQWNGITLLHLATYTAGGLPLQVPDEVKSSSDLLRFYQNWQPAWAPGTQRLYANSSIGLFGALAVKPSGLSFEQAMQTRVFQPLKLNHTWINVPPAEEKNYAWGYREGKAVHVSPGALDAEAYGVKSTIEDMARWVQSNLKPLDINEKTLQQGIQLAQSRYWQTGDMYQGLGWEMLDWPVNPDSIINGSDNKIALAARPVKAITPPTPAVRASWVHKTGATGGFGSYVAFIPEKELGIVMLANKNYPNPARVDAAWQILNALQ
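AmpC (5.3 nM in the dispensed reagent) in 20 mM phosphate pH 7.0 with 0.01% (detergent screen) or 0.0001% Triton X-100 was preincubated with compounds for 15 min at room temperature. Nitrocefin was then added from an 800 uM solution, and hydrolysis was followed at 480 nm.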
AmpC no deterg = blocks E. coli AmpC beta-lactamase in detergent-free assay; P00811; AmpC nitrocefin hydrolysis, absorbance 480 nm, 0.0001% Triton; Potency, µM (titrated, usually from 57.1 µM), most hits filed as inhibitors; 330,000 tested, 0.52% active; AID 485341; also: nearly all actives have a fitted effect of over 20% in size
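AmpC (5.3 nM in the dispensed reagent) in 20 mM phosphate pH 7.0 with 0.01% (detergent screen) or 0.0001% Triton X-100 was preincubated with compounds for 15 min at room temperature. Nitrocefin was then added from an 800 uM solution, and hydrolysis was followed at 480 nm.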
Sm TGR block = S. mansoni TGR enzyme inhibition; purified TGR, DTNB reduction, TNB absorbance 405 nm; AID 485364; Potency, µM (series often up to 114 µM), actives largely listed as inhibitors; 360,000 tested, 3% active; Q962Y6; also: nearly all actives have a fitted effect of over 60% in size
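First, TGR (20 nM dispensed) and NADPH were mixed with compound. Second, a 15 min room-temperature incubation followed. Third, further NADPH and then DTNB were added to start the reaction. Finally, TNB absorbance was monitored kinetically.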
Of the large screens only hits and unclear results are named; the others gave an inactive call. In the library only some 3.3% were active in any assay of this set; here they are far more common. Calls follow the shape of the dose curve; as a rule, active = well fitted curve in the direction sought with a large enough effect; inconclusive = small, poorly fitted or top-dose-only effect, or another doubt; inactive = no such curve, though single readings can be large; an effect the other way counts as inactive or inconclusive.

COc1ccc(Cn2ccnc2SCC(=O)Nc2cc(C(F)(F)F)ccc2Cl)cc1	none (no result: AmpC no deterg)
COc1cc(-c2nn3c(-c4ccco4)nnc3s2)cc(OC)c1OC	none
COc1ccccc1CCNS(=O)(=O)c1ccc(N2CCCCS2(=O)=O)cc1	none (no result: AmpC no deterg)
Cc1cccn2c(=O)c(C(=O)NCc3cccc(F)c3)cnc12	none (no result: AmpC no deterg)
CCOC(=O)CSc1nc(-c2ccc(F)cc2)cc(C(F)(F)F)c1C#N	none (no result: AmpC no deterg)
Cn1c(C(=O)NCc2cccc(F)c2)cc2cc(S(=O)(=O)N3CCCCC3)ccc21	none (no result: AmpC no deterg)
COc1cccc(C(=O)N2c3nc(-c4ccco4)nn3C3(CCCCC3)[C@@H]3CCCC[C@@H]32)c1	Sm TGR block 7.9µM (no result: AmpC no deterg)
COc1ccc2c(c1)c1ncn(CCN3CCCC3)c(=O)c1n2C	none
CCOC(=O)C(C)Sc1nc(-c2ccco2)cc(C(F)(F)F)c1C#N (stereo not drawn)	AmpC inh detg inconclusive, Sm TGR block 22µM
Cc1ccc(CNC(=O)CCC(=O)N2CC3CCCN3c3ccccc32)cc1 (stereo not drawn)	none (no result: AmpC no deterg)
Cc1ccc(S(=O)(=O)CCC(=O)Nc2cc(Cl)ccc2-n2cncn2)cc1	AmpC inh detg inconclusive, Sm TGR block 17.8µM
NNC(=O)Nc1cccc(C(F)(F)F)c1	none
O=C(CC1C(=O)N(c2ccc(F)cc2)C(=O)N1Cc1ccc2c(c1)OCO2)Nc1ccc(Cl)cc1 (stereo not drawn)	none (no result: AmpC no deterg)
O=C(CSc1nnc(-c2ccncc2)n1Cc1ccco1)Nc1ccccc1F	Sm TGR block 50µM
Cc1ncc(COC(=O)C(C)C)c2cc(C(=O)Nc3ccccc3C(F)(F)F)c(=O)oc12	none (no result: AmpC no deterg)
CCOC(=O)c1ccccc1NC(=O)N1CCN2CCCCC2C1 (stereo not drawn)	none (no result: AmpC no deterg)
Cc1ccc(S(=O)(=O)/N=C(\Sc2ccccc2)c2ccccc2)cc1	Sm TGR block 7.94µM
CCC1(C)Cc2nc(Cl)c(C#N)cc2CO1 (stereo not drawn)	Sm TGR block inconclusive
Cc1ccccc1OCCCn1c(-c2ccc(Cl)cc2)nc2ccccc2c1=O	none (no result: AmpC no deterg)
Cc1oc2ccc(O)c(CN3CCCCCC3)c2c1C(=O)Nc1cccc(C(F)(F)F)c1	none (no result: AmpC no deterg)
CC(C)(C)c1ccc(C(=O)NNc2cc(N3CCCCC3)nc(N3CCCCC3)n2)cc1	AmpC no deterg 0.16µM
CCc1ccc(C(=O)c2cn(CC(=O)Nc3ccc4c(c3)OCO4)c3ccc(OC)cc3c2=O)cc1	none (no result: AmpC no deterg)
CCOc1ccccc1N1CC(c2nc3ccccc3n2CCCOc2ccccc2)CC1=O (stereo not drawn)	none (no result: AmpC no deterg)
Cc1cccc(NC(=O)CSc2ccc(-c3ccco3)nn2)c1C	none
Cc1ccc(NC2=C(NC(=O)c3ccccc3)C(=O)c3ccccc3C2=O)cc1Cl	AmpC no deterg 20µM, Sm TGR block 1.58µM
COCCNc1oc(-c2ccco2)nc1S(=O)(=O)c1ccccc1	Sm TGR block 50µM
CN1C(=O)N(C)C(=O)C2(Cc3cc(N)ccc3N3CCN(c4ccccc4F)CC32)C1=O (stereo not drawn)	Sm TGR block inconclusive
Cc1[nH][nH]c(=O)c1C(c1ccc(-c2ccc(Cl)c(C(=O)O)c2)o1)c1c(C)[nH][nH]c1=O	Sm TGR block 15.8µM
CCc1cc(SC#N)cc(C)c1N	none
CC1(C)CC(=O)C(N=Nc2ccc(Br)cc2)=C(O)C1	none
N#CCC(=O)N/N=C/c1cc([N+](=O)[O-])ccc1N1CCCC1	AmpC inh detg inconclusive
CCCn1nc([N+](=O)[O-])c(C(C#N)c2nc3ccccc3s2)c(Cl)c1=O (stereo not drawn)	AmpC no deterg 14µM, Sm TGR block 1.3µM
CCOC(=O)c1cc(-c2ccccc2)n(CCC(=O)NCc2ccccc2Cl)c1C	none (no result: AmpC no deterg)
Cc1cc(SC#N)cc(C)c1NC(=O)CCl	Sm TGR block 14.1µM
COCCNc1oc(-c2cccs2)nc1S(=O)(=O)c1ccc(C)cc1	none
CCOc1ccc(OCCCC(=O)Nc2cc(Cl)ccc2-n2cncn2)cc1	none
CCN(CC)S(=O)(=O)c1ccc2c(c1)N(CC(=O)NCc1ccc(F)cc1)C(=O)CO2	none (no result: AmpC no deterg)
CSc1ccc(CCNC(=O)Cn2ncn3c(cc4ccccc43)c2=O)cc1	none (no result: AmpC no deterg)
CCOC(=O)c1ccc(OCC2c3cc(OC)c(OC)cc3CCN2C(=O)Cc2ccc(F)cc2)cc1 (stereo not drawn)	none (no result: AmpC no deterg)
Cc1ccc(C2c3c(oc4ccccc4c3=O)C(=O)N2c2nnc(C)s2)cc1 (stereo not drawn)	none (no result: AmpC no deterg)
COc1cc(-c2nc(C(N)=O)c3c(n2)n(-c2cccc(C)c2)c(=O)n3C)cc(OC)c1OC	none (no result: AmpC no deterg)
CC(=O)c1ccc(NS(=O)(=O)c2ccccc2)cc1	none
O=c1[nH]c2ccccc2c2oc(CCl)nc12	Sm TGR block 6.3µM
O=C(Nc1nccs1)c1cc(-c2ccccc2)nc2ccccc12	none
CCOC(=O)C1/C(=N\O)CC(C)(O)C(C(=O)OCC)C1c1ccc(OC)c(OC)c1 (stereo not drawn)	none
COc1ccc(C(=O)NC2(C(F)(F)F)C(=O)NC(C)=C2C#N)cc1 (stereo not drawn)	none (no result: AmpC no deterg)
N#C/C(=C\c1cc(O)c(O)c(O)c1)C(N)=O	Sm TGR block 13µM
COc1ccccc1NC(=O)CSc1nnc(N)s1	Sm TGR block inconclusive (no result: AmpC no deterg)
Cc1cccc(C(=O)NCCc2nc3ccccc3n2CCC(C)C)c1	none (no result: AmpC no deterg)
CCOc1ccc(C(=O)NCC(c2ccc3c(c2)OCO3)N2CCN(C)CC2)cc1 (stereo not drawn)	none (no result: AmpC no deterg)
Cc1cc(C)cc(NC(=S)NC(=O)C2CC2)c1	Sm TGR block 13µM
O=C(NC1CC1)c1cc(-c2ccco2)nc2ccccc12	AmpC no deterg inconclusive, Sm TGR block 10µM
CCC(Sc1nnc2c3ccccc3n(CC)c2n1)C(=O)Nc1ccc(NC(C)=O)cc1 (stereo not drawn)	none (no result: AmpC no deterg)
O=C(O)COc1cccc(/C=C2/SC(=S)N(Cc3ccccc3)C2=O)c1	none
c1ccc(Oc2c3ccccc3nc3ccccc23)cc1	Sm TGR block 5µM
O=C(CSC1=Nc2ccccc2C2=NC(CCC(=O)NC3CCCCC3)C(=O)N12)Nc1cccc(C(F)(F)F)c1 (stereo not drawn)	none (no result: AmpC no deterg)
N#Cc1c(SCc2ccccc2)sc(C(=O)c2ccccc2)c1N	Sm TGR block inconclusive
CCOc1ccccc1NC(=O)Cn1c(=O)n(CCCCC(=O)NCCCOC)c(=O)c2ccccc21	none (no result: AmpC no deterg)
O=C(Cc1ccccc1)NC(Oc1ccccc1Cl)C(Cl)(Cl)Cl (stereo not drawn)	Sm TGR block 31.6µM
CN(C)S(=O)(=O)c1cccc(NC(=S)NC(=O)c2ccco2)c1	Sm TGR block inconclusive
CCN(Cc1ccccc1)C(=O)c1cnn(-c2ccc(F)cc2)c1-n1cccc1	none (no result: AmpC no deterg)
CC(C)(C)c1ccc(C(=O)NNc2cc(N3CCOCC3)nc(N3CCOCC3)n2)cc1	none
COc1ccc(OC)c(S(=O)(=O)Nc2cc3c(cc2N2CCCC2)n(C)c(=O)c(=O)n3C)c1	AmpC inh detg inconclusive, Sm TGR block 32µM
CN(C)S(=O)(=O)c1cccc(NC(=S)NNC(=O)c2cc3ccccc3cc2O)c1	AmpC no deterg 25µM
O=[N+]([O-])c1ccc(S(=O)(=O)NCc2nc3cccnc3n2Cc2ccccc2Cl)cc1	none (no result: AmpC no deterg)
Cc1ccc(N2NC3(CCN(C(N)=O)CC3)NC2=O)cc1	Sm TGR block 40µM
COc1ccccc1CNC(=O)CCCn1c(=O)c2ccccc2n(Cc2ccc(C)cc2)c1=O	none (no result: AmpC no deterg)
Cc1ccc(C(=O)N2c3nc(-c4ccco4)nn3C3(CCCCC3)[C@@H]3CCCC[C@@H]32)cc1	Sm TGR block 11µM (no result: AmpC no deterg)
NC(=O)c1c(NC(=O)c2ccc([N+](=O)[O-])o2)sc2c1CCCC2	AmpC inh detg inconclusive
CC(=O)c1cc(NC(=O)c2ccc([N+](=O)[O-])cc2)c(=O)oc1C	Sm TGR block 22µM
O=[N+]([O-])/C(=C\Nc1ccccc1Cl)S(=O)(=O)c1ccccc1	Sm TGR block 40µM
COc1ccc2c(c1)CC1(CN2C)C(=O)NC(=O)N(c2ccc(C)cc2)C1=O (stereo not drawn)	AmpC inh detg inconclusive, Sm TGR block 50µM
